# Only a selection was taken, and the strongest signals are over-represented in it overall.
# B1: Agalectin (Anopheles gambiae) (protein)
# chain: MSNRPFTAKFPRYPENGDEVFIRGKLKDDAKSFSVNFCLPRPAQVAEHQTPPYIALHFKTIYDERDDTSRVVLNWKNLQWQQEEVLDNYWHVDRSQTFRVVFRLHEDCIKVFVNSVDHPPDYQFPVQLPLDQIESIELWDDVEHVEEISFRYDNGNSY
# How the values were obtained:
# Assay in all cases: glycan array binding signal (z-score within array); higher = stronger binding
# Details in all cases: glycan notation: IUPAC condensed, linker removed
# Gal6P(b1-4)GlcNAc = molecular target: Gal6P(b1-4)GlcNAc
# Summary of the method: (§1)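 The Consortium for Functional Glycomics database supplied 3228 glycan arrays, of which those lacking an available protein sequence were dropped. The binding signal, a within-array Z-score, was averaged across arrays of the same protein sequence and across linkers. Negative scores can be read as non-binding.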
# GalNAc(a1-3)Gal = molecular target: GalNAc(a1-3)Gal
# Summary of the method: as §1
# GalNAc(b1-3)Gal = molecular target: GalNAc(b1-3)Gal
# Summary of the method: as §1
# [1] = molecular target: GalNAc(b1-3)Gal(a1-4)Gal(b1-4)GlcNAc(b1-3)Gal(b1-4)Glc
# Summary of the method: as §1
# [2] = molecular target: GalNAc(b1-4)GlcNAc(b1-2)Man
# Summary of the method: as §1
# Glc(b1-4)Glc = molecular target: Glc(b1-4)Glc
# Summary of the method: as §1
# [3] = molecular target: GlcNAc(b1-2)Gal(b1-3)GalNAc
# Summary of the method: as §1
# [4] = molecular target: GlcNAc(b1-2)[GlcNAc(b1-4)]Man(a1-3)[GlcNAc(b1-4)][GlcNAc(b1-2)[GlcNAc(b1-6)]Man(a1-6)]Man(b1-4)GlcNAc(b1-4)GlcNAc
# Summary of the method: as §1
# GlcNAc(b1-3)Gal(b1-4)Glc = molecular target: GlcNAc(b1-3)Gal(b1-4)Glc
# Summary of the method: as §1
# [5] = molecular target: GlcNAc(b1-3)Gal(b1-4)GlcNAc(b1-2)Man(a1-3)[GlcNAc(b1-3)Gal(b1-4)GlcNAc(b1-2)Man(a1-6)]Man(b1-4)GlcNAc(b1-4)GlcNAc
# Summary of the method: as §1
# [6] = molecular target: GlcNAc(b1-3)Gal(b1-4)GlcNAc(b1-3)Gal(b1-4)GlcNAc(b1-2)[GlcNAc(b1-3)Gal(b1-4)GlcNAc(b1-3)Gal(b1-4)GlcNAc(b1-6)]Man(a1-6)[GlcNAc(b1-3)Gal(b1-4)GlcNAc(b1-3)Gal(b1-4)GlcNAc(b1-2)Man(a1-3)]Man(b1-4)GlcNAc(b1-4)[Fuc(a1-6)]GlcNAc
# Summary of the method: as §1
# [7] = molecular target: GlcNAc(b1-3)Gal(b1-4)GlcNAc(b1-3)Gal(b1-4)GlcNAc(b1-3)Gal(b1-4)GlcNAc(b1-3)Gal(b1-4)GlcNAc(b1-2)Man(a1-3)[GlcNAc(b1-3)Gal(b1-4)GlcNAc(b1-3)Gal(b1-4)GlcNAc(b1-3)Gal(b1-4)GlcNAc(b1-3)Gal(b1-4)GlcNAc(b1-2)Man(a1-6)]Man(b1-4)GlcNAc(b1-4)GlcNAc
# Summary of the method: as §1
# [8] = molecular target: GlcNAc(b1-3)Gal(b1-4)GlcNAc(b1-3)Gal(b1-4)GlcNAc(b1-3)GalNAc
# Summary of the method: as §1
# [9] = molecular target: Neu5Ac(a2-3)Gal(b1-3)GalNAc(b1-3)Gal(a1-4)Gal(b1-4)Glc
# Summary of the method: as §1
# [10] = molecular target: Neu5Ac(a2-3)Gal(b1-3)GlcNAc(b1-2)[Neu5Ac(a2-3)Gal(b1-3)GlcNAc(b1-4)]Man(a1-6)[Neu5Ac(a2-3)Gal(b1-3)GlcNAc(b1-2)Man(a1-3)]Man(b1-4)GlcNAc(b1-4)GlcNAc
# Summary of the method: as §1
# [11] = molecular target: Neu5Ac(a2-3)Gal(b1-4)GlcNAc(b1-2)Man(a1-3)[Neu5Ac(a2-3)Gal(b1-4)GlcNAc(b1-2)Man(a1-6)]Man(b1-4)GlcNAc(b1-4)[Fuc(a1-6)]GlcNAc
# Summary of the method: as §1
# [12] = molecular target: Neu5Ac(a2-3)Gal(b1-4)[Fuc(a1-3)]GlcNAc(b1-2)Man
# Summary of the method: as §1
# [13] = molecular target: Neu5Ac(a2-3)Gal(b1-4)[Fuc(a1-3)]GlcNAc(b1-6)[Neu5Ac(a2-3)Gal(b1-3)]GalNAc
# Summary of the method: as §1
# [14] = molecular target: Neu5Ac(a2-3)Gal(b1-4)[Fuc(a1-3)]GlcNAc6S
# Summary of the method: as §1
# [15] = molecular target: Neu5Ac(a2-6)Gal(b1-4)GlcNAc
# Summary of the method: as §1
# [16] = molecular target: Neu5Ac(a2-6)Gal(b1-4)GlcNAc(b1-2)Man(a1-3)[Gal(b1-4)GlcNAc(b1-2)Man(a1-6)]Man(b1-4)GlcNAc(b1-4)GlcNAc
# Summary of the method: as §1
# [17] = molecular target: Neu5Ac(a2-6)Gal(b1-4)GlcNAc(b1-2)Man(a1-3)[Neu5Ac(a2-6)Gal(b1-4)GlcNAc(b1-2)Man(a1-6)]Man(b1-4)GlcNAc(b1-4)[Fuc(a1-6)]GlcNAc
# Summary of the method: as §1
# [18] = molecular target: Neu5Ac(a2-6)Gal(b1-4)GlcNAc(b1-3)Gal(b1-4)GlcNAc(b1-3)Gal(b1-4)GlcNAc(b1-2)Man(a1-3)[Neu5Ac(a2-6)Gal(b1-4)GlcNAc(b1-3)Gal(b1-4)GlcNAc(b1-3)Gal(b1-4)GlcNAc(b1-2)Man(a1-6)]GalNAc
# Summary of the method: as §1
# [19] = molecular target: Neu5Ac(a2-6)Gal(b1-4)GlcNAc(b1-3)[Neu5Ac(a2-6)Gal(b1-4)GlcNAc(b1-6)]GalNAc
# Summary of the method: as §1
# [20] = molecular target: Neu5Ac(a2-8)Neu5Ac(a2-3)Gal(b1-3)GalNAc(b1-4)[Neu5Ac(a2-8)Neu5Ac(a2-3)]Gal(b1-4)Glc
# Summary of the method: as §1
# [21] = molecular target: Neu5Ac(a2-8)Neu5Ac(a2-3)[Gal(b1-3)GalNAc(b1-4)]Gal(b1-4)Glc
# Summary of the method: as §1
# [22] = molecular target: Neu5Ac(b2-6)Gal(b1-4)GlcNAc
# Summary of the method: as §1
# [23] = molecular target: Neu5Gc(a2-8)Neu5Gc(a2-3)Gal(b1-4)GlcNAc(b1-3)Gal(b1-4)GlcNAc
# Summary of the method: as §1
binder,measurement,setting,value
B1,glycan array binding signal (z-score),Gal6P(b1-4)GlcNAc,-0.335
same,glycan array binding signal (z-score),GalNAc(a1-3)Gal,-0.221
same,glycan array binding signal (z-score),GalNAc(b1-3)Gal,-0.678
same,glycan array binding signal (z-score),[1],0.038
same,glycan array binding signal (z-score),[2],0.499
same,glycan array binding signal (z-score),Glc(b1-4)Glc,-0.613
same,glycan array binding signal (z-score),[3],-1.34
same,glycan array binding signal (z-score),[4],-0.389
same,glycan array binding signal (z-score),GlcNAc(b1-3)Gal(b1-4)Glc,-0.291
same,glycan array binding signal (z-score),[5],-0.912
same,glycan array binding signal (z-score),[6],3.5
same,glycan array binding signal (z-score),[7],3.07
same,glycan array binding signal (z-score),[8],-0.362
same,glycan array binding signal (z-score),[9],0.518
same,glycan array binding signal (z-score),[10],0.945
same,glycan array binding signal (z-score),[11],-0.933
same,glycan array binding signal (z-score),[12],0.193
same,glycan array binding signal (z-score),[13],3.95
same,glycan array binding signal (z-score),[14],3.86
same,glycan array binding signal (z-score),[15],0.241
same,glycan array binding signal (z-score),[16],-0.321
same,glycan array binding signal (z-score),[17],5.84
same,glycan array binding signal (z-score),[18],2.96
same,glycan array binding signal (z-score),[19],-0.501
same,glycan array binding signal (z-score),[20],0.647
same,glycan array binding signal (z-score),[21],-0.464
same,glycan array binding signal (z-score),[22],-0.879
same,glycan array binding signal (z-score),[23],0.981
